Results filed as inconclusive are left out. Where a call stands in place of a potency, no number is given. Calls of active or inactive are those of the source. Calls follow the shape of the dose curve; as a rule, active = well fitted activation curve with a large enough effect in the repeat runs; inconclusive = weak or mixed curves; inactive = flat fitted curve, though single readings scatter.
Assay: A CellTox Green Cytotoxicity Assay to monitor cytotoxicity in HEK293 cells - 8 hour (AID 1224884); also: nearly all actives have a fitted effect of over 35% in size
Conditions: CellTox Green fluorescence; series mostly up to 76.8 µM
Description: National Center for Advancing Translational Sciences [NCATS]
NIH Chemical Genomics Center [NCGC]
U.S. Environmental Protection Agency [EPA]
National Institutes of Environmental Health Sciences [NIEHS]
National Toxicology Program [NTP]
Cell-based models are critical for drug discovery. Determining the natural cytotoxic effects resulting from test compounds is an essential research activity. A CellTox Green Cytotoxicity Assay to monitor cytotoxicity in real time of continues cell culture during 40 hours of the compound treatment was used to screen Tox21 10K library compounds in Hek293 cells. CellTox Green Cytotoxicity Assay is a nonlytic, homogeneous, biofluorescent method to measure cytotoxicity in cell culture after experimental manipulation. The assay system uses a proprietary asymmetric cyanine dye that is excluded from viable cells but preferentially stains the dead cell's DNA. […] Viable cells produce no appreciable increases in fluorescence. Therefore, the fluorescence signal produced by the binding interaction with dead cell DNA is proportional to cytotoxicity.
The mixture of Hek293 cell suspension and reagents were dispensed at 600cells/6 ul/well in 1536-well tissue culture treated black solid bottom plates using a Multidrop dispenser. After the assay plates were incubated at a 37 C/5% CO2 incubator for 5 hours, 23 nL of compounds dissolved in DMSO, positive and negative controls was transferred to the assay plate by a pintool work station. The plates were incubated at 37 C for 40 hours. The fluorescence intensity were measured at 0h, 8h, 16h, 24h, 32h and 40h time points using ViewLux plate reader during compound treatment.

Row | SMILES | Potency | cytotoxicity increase
1 | CCNc1nc(NCC)nc(SC)n1 | inactive | 
2 | CCOC(=O)COc1ccc(Cl)cc1Cl | inactive | 
3 | C=CCc1cc(OC)c2c(c1)OCO2 | inactive | 
4 | NC(=O)CS(=O)C(c1ccccc1)c1ccccc1 (stereo not given) | inactive | 
5 | Oc1ccc2c3c1O[C@H]1[C@@H](O)C=C[C@H]4[C@@H](C2)NCC[C@@]341 | inactive | 
6 | CCC1(CC)C(=O)C=CNC1=O | inactive | 
7 | C[C@]12C=CC(=O)C=C1CC[C@@H]1[C@@H]2CC[C@@]2(C)[C@H]1CC[C@]2(C)O | inactive | 
8 | Cc1ccc2c(c1)C1CN(C)CCC1N2 (stereo not given) |  | -1.28% [at 15.8 µM] (inactive)
9 | CN(C)CCc1c[nH]c2cccc(OP(=O)(O)O)c12 | inactive | 
10 | COC(=O)[C@@H](N)CCCN/C(N)=N/[N+](=O)[O-] | inactive | 
11 | ClCOCCl | inactive | 
12 | C=CCC1(C(C)CC)C(=O)NC(=O)NC1=O (stereo not given) | inactive | 
13 | CCOC(=O)CCl | inactive | 
14 | CCOC(=O)NC(C)(C)Cc1ccc(Cl)cc1 | inactive | 
15 | CC#Cc1cc(C)nc(Nc2ccccc2)n1 | inactive | 
16 | COc1ccccc1OC | inactive | 
17 | CC(C)(C)C(=O)Cl | inactive | 
18 | CC(=O)OCC1=C(C(=O)O)N2C(=O)[C@@H](N)[C@H]2SC1 |  | -3.34% [at 15.8 µM] (inactive)
19 | CCN[C@@H](C)Cc1cccc(C(F)(F)F)c1 | inactive | 
20 | Cn1c(N)nc2c3cccnc3ccc21 | inactive | 

Row | SMILES | Potency | cytotoxicity increase
21 | CC(Cc1ccccc1)NCCn1cnc2c1c(=O)n(C)c(=O)n2C (stereo not given) | inactive | 
22 | CC[C@H](N)c1ccccc1 | inactive | 
23 | CN1COCN(Cc2cnc(Cl)s2)/C1=N\[N+](=O)[O-] | inactive | 
24 | C=C(Cl)CSC(=S)N(CC)CC | inactive | 
25 | CCCCCCC1CCOC1=O (stereo not given) | inactive | 
26 | C=CC=O | inactive | 
27 | Oc1ccc(Cc2ccc(O)cc2)cc1 | inactive | 
28 | C[C@H](N)C(=O)c1ccccc1 | inactive | 
29 | O=C1CC(=O)NC(=O)N1 | inactive | 
30 | CCOC(=O)Nc1cccc(OC(=O)Nc2ccccc2)c1 | inactive | 
31 | N#CC(Br)(Br)C(N)=O | inactive | 
32 | CN(C)C(=O)Oc1cc(OC(=O)N(C)C)cc(C(O)CNC(C)(C)C)c1 (stereo not given) | inactive | 
33 | CCC(C)C(C)(COC(N)=O)COC(N)=O (stereo not given) | inactive | 
34 | CCSC(=O)Cl | inactive | 
35 | CN(CCO)CCO | inactive | 
36 | CCC(CC)(CNC(=O)CCCO)c1cccc(OC)c1 | inactive | 
37 | Cc1cccc2sc3nncn3c12 | inactive | 
38 | ClCC1CO1 (stereo not given) | inactive | 
39 | C[N+]1(C)CCCCC1 | inactive | 
40 | CC(C)(N)Cc1ccccc1Cl | inactive | 
